The text below walks through data of the antibiotic and cytotoxicity screens of Wong et al. (2023).

Out of some 39,000 compounds screened, about 1,500 (3.8%) were called active. The entries come from a sample that favours actives as a whole.

The subject of this assay is HSkMC (human skeletal muscle cells). In words: cytotoxicity call (relative viability < 0.9). The settings on record: 10 µM.
For `C[C@@H]1CN([C@H](C)CO[Si](C)(C)C(C)(C)C)C(=O)c2cc(NC(=O)C3CCCCC3)ccc2O[C@H]1CN(C)C(=O)c1ccc(Cl)cc1`, the cytotoxicity call is “inactive”. As for `C[C@H]1CN([C@@H](C)CO)S(=O)(=O)c2ccc(C#Cc3cccc(F)c3)cc2O[C@@H]1CN(C)C(=O)CN1CCOCC1`, the cytotoxicity call was “inactive”.

For `COc1ccc(S(=O)(=O)Nc2cccc3c2O[C@@H](CN(C)S(=O)(=O)c2ccccc2)[C@H](C)CN([C@@H](C)CO)C3=O)cc1`, the cytotoxicity call is “inactive”. Take `CN(C)CCCCNC(=O)[C@H]1C[C@H]2C(=O)N[C@@H](Cc3ccccc3)C(=O)N2[C@H]1c1cccc(OCCO)c1`: the cytotoxicity call is “inactive”. For the compound `Cc1ccc(S(=O)(=O)Nc2ccc3c(c2)C(=O)N([C@@H](C)CO)C[C@H](C)[C@H](CN(C)Cc2ccc(Cl)c(Cl)c2)O3)cc1`, the cytotoxicity call was “inactive”. `Cc1ccc(S(=O)(=O)N(C)C[C@@H]2OCCCC[C@@H](C)Oc3ccc(NC(=O)CCC(F)(F)F)cc3C(=O)N([C@@H](C)CO)C[C@H]2C)cc1`: the cytotoxicity call is “inactive”. Take `C[C@H](CO)N1C[C@H](C)[C@H](CN(C)Cc2ccc(Oc3ccccc3)cc2)Oc2ccc(NS(=O)(=O)c3ccc(Cl)cc3)cc2C1=O`: the cytotoxicity call is “inactive”. The entry for `COc1cc(C=CC(=O)N2CCC=CC2=O)cc(OC)c1OC` is “active”. The entry for `C[C@@H]1CCCCO[C@H](CN(C)CC2CCCCC2)[C@@H](C)CN([C@H](C)CO)C(=O)c2cc(NC(=O)Nc3ccccc3)ccc2O1` is “inactive”; for `C[C@@H]1CN([C@@H](C)CO)S(=O)(=O)c2ccc(C#CC(C)(C)O)cc2O[C@@H]1CN(C)Cc1ccc(F)cc1` it is “inactive”. With `COc1ccc(S(=O)(=O)Nc2ccc3c(c2)C(=O)N([C@H](C)CO)C[C@H](C)[C@@H](CN(C)Cc2ccc(C(F)(F)F)cc2)OCCCC[C@H](C)O3)cc1`, the cytotoxicity call was “inactive”. Take `COCCOC(=O)N1C(=O)[C@@]2(c3cc(C#Cc4ccc(OC)cc4)ccc31)[C@H](c1ccc(OCCO)cc1)N1[C@H](c3ccccc3)[C@H](c3ccccc3)OC(=O)[C@H]1[C@@H]2C(=O)NC[C@H](O)c1ccccc1`: the cytotoxicity call was “inactive”.

As to `C[C@@H]1CN([C@@H](C)CO)C(=O)Cc2cc(NC(=O)Nc3ccccc3)ccc2O[C@H]1CN(C)Cc1ccc(Oc2ccccc2)cc1`, the cytotoxicity call is “inactive”. `C[C@H](CO)N1C[C@H](C)[C@H](CN(C)Cc2ccc(Cl)c(Cl)c2)Oc2ccc(NS(=O)(=O)c3ccccc3)cc2C1=O`: the cytotoxicity call was “inactive”. Take `C[C@@H]1CN([C@H](C)CO)S(=O)(=O)c2ccc(C3=CCCC3)cc2O[C@H]1CN(C)C(=O)c1cnccn1`: the cytotoxicity call is “inactive”. As for `CC(C)(C)c1ccc(C(O)CCCN2CCC(C(O)(c3ccccc3)c3ccccc3)CC2)cc1` (stereo not drawn), the cytotoxicity call is “active”. For `C[C@H](CO)N1C[C@H](C)[C@H](CN(C)Cc2ccccc2)Oc2ccc(NC(=O)Nc3ccc(C(F)(F)F)cc3)cc2C1=O`, the cytotoxicity call was “inactive”.

Turning to `C[C@H](CO)N1C[C@H](C)[C@H](CN(C)C(=O)Nc2ccc(C(F)(F)F)cc2)Oc2ccc(NC(=O)CCC(F)(F)F)cc2CC1=O`, the cytotoxicity call was “inactive”. On to `C[C@H]1CN([C@@H](C)CO)C(=O)c2cc(NS(=O)(=O)c3ccccc3)ccc2O[C@H]1CN(C)Cc1ccc(Oc2ccccc2)cc1`, for which the cytotoxicity call was “inactive”. As for `C[C@H](CO)N1C[C@H](C)[C@@H](CN(C)C(=O)Nc2ccc(F)cc2)Oc2ccc(NC(=O)Cn3cnnn3)cc2CC1=O`, the cytotoxicity call is “inactive”. With `COc1ccc(NC(=O)Nc2ccc3c(c2)C(=O)N([C@H](C)CO)C[C@H](C)[C@@H](CN(C)Cc2ccc(-c4ccccc4)cc2)O3)cc1`, the cytotoxicity call is “inactive”. Under `COc1ccc([Si](C)(C)[C@H]2[C@H](CCO)O[C@@]3(C(=O)N(Cc4ccc(N(C=O)c5ccccc5)cc4)c4ccccc43)[C@@H]2C)cc1` stands “inactive”; under `COC[C@H]1CNN1C(=O)c1cc(C)oc1C`, “inactive”.

`COCC(=O)N(C)C[C@@H]1Oc2cc(C#CC(C)(C)O)ccc2S(=O)(=O)N([C@H](C)CO)C[C@H]1C`: the cytotoxicity call was “inactive”. The entry for `Cc1ccc(S(=O)(=O)Nc2ccc3c(c2)C(=O)N([C@@H](C)CO)C[C@H](C)[C@@H](CN(C)C(=O)Nc2c(C)noc2C)OCCCC[C@@H](C)O3)cc1` is “inactive”; for `C=CCNC(=O)[C@H]1[C@@H]2C(=O)O[C@@H](c3ccccc3)[C@@H](c3ccccc3)N2[C@@H](c2ccccc2OCCO)[C@]12C(=O)Nc1ccc(C#CC3(O)CCCCCC3)cc12` it is “inactive”; for `COc1cccc(OCc2ccc(Cn3nc(NC(=O)NCc4ccc(F)cc4)c4ccccc43)cc2)c1` it is “inactive”. For the compound `C[C@@H]1CN([C@H](C)CO)C(=O)CCCn2cc(nn2)CO[C@H]1CN(C)S(=O)(=O)c1ccc(Oc2ccccc2)nc1`, the cytotoxicity call was “inactive”. The entry for `C[C@H]1CN([C@@H](C)CO)C(=O)CCCn2nncc2CO[C@H]1CN(C)C(=O)c1cc(-c2ccccc2)on1` is “inactive”; for `CC[C@@H](C)n1ncn(-c2ccc(N3CCN(c4ccc(OC[C@H]5CO[C@](Cn6cncn6)(c6ccc(Cl)cc6Cl)O5)cc4)CC3)cc2)c1=O` it is “inactive”. On to `CCCNc1ncnc(N)c1[N+](=O)[O-]`, for which the cytotoxicity call is “inactive”. For the compound `COc1cc(N2CCC(O)CC2)ccc1Nc1cc(Nc2ccccc2S(=O)(=O)C(C)C)c2cc[nH]c2n1`, the cytotoxicity call was “inactive”. Regarding `C[C@H](CO)N1C[C@H](C)[C@@H](CN(C)CC2CC2)OCCCC[C@H](C)Oc2ccc(NC(=O)Nc3ccc(C(F)(F)F)cc3)cc2C1=O`, the cytotoxicity call was “inactive”. Consider `Cc1cc(-c2cc(OC(=O)c3ccccc3)ccc2Cl)cc2nnc(Nc3ccc(OCCN4CCCC4)cc3)nc12`, for which the cytotoxicity call is “active”. On to `C[C@@H]1CCCCO[C@H](CN(C)C(=O)Nc2cccc3ccccc23)[C@@H](C)CN([C@H](C)CO)C(=O)c2cc(NC(=O)NC3CCCCC3)ccc2O1`, for which the cytotoxicity call was “inactive”. Turning to `C[C@@H]1CCCCO[C@@H](CN(C)S(=O)(=O)c2ccc(Cl)cc2)[C@@H](C)CN([C@@H](C)CO)C(=O)c2cc(NS(=O)(=O)c3ccc(F)cc3)ccc2O1`, the cytotoxicity call was “inactive”. Under `O=C(O)CN1C(=O)c2cccc3cccc(c23)C1=O` stands “inactive”.

As for `CC(C)NC(=O)N(C)C[C@@H]1OCCCC[C@@H](C)Oc2ccc(NS(=O)(=O)c3cn(C)cn3)cc2C(=O)N([C@@H](C)CO)C[C@H]1C`, the cytotoxicity call is “inactive”. Consider `Cc1noc(C)c1NC(=O)N(C)C[C@@H]1Oc2ncc(C#Cc3ccccc3)cc2C(=O)N([C@H](C)CO)C[C@@H]1C`, for which the cytotoxicity call is “inactive”. For the compound `C[C@H]1CCCCO[C@H](CN(C)C(=O)C2CCCCC2)[C@@H](C)CN([C@@H](C)CO)C(=O)c2cc(NC(=O)Nc3cccc4ccccc34)ccc2O1`, the cytotoxicity call is “inactive”. In the case of `C[C@@H]1CN([C@H](C)CO)C(=O)Cc2cc(NC(=O)Nc3ccc(F)cc3)ccc2O[C@@H]1CN(C)Cc1ccc(C(F)(F)F)cc1`, the cytotoxicity call was “active”.

With `C[C@@H]1CN([C@@H](C)CO)C(=O)Cc2cc(NS(=O)(=O)c3cn(C)cn3)ccc2O[C@@H]1CN(C)C(=O)Nc1ccc(F)cc1`, the cytotoxicity call was “inactive”. In the case of `C[C@H]1CN([C@@H](C)CO)C(=O)Cc2cc(NS(=O)(=O)c3ccc(Cl)cc3)ccc2O[C@H]1CN(C)C(=O)Nc1ccc(C(F)(F)F)cc1`, the cytotoxicity call was “inactive”.

For the compound `C[C@@H]1CCCCO[C@@H](CN(C)C(=O)NC2CCCCC2)[C@@H](C)CN([C@H](C)CO)C(=O)c2cc(NC(=O)CCCCCC(=O)Nc3ccccc3N)ccc2O1`, the cytotoxicity call was “inactive”. For `C[C@@H]1CN([C@@H](C)CO)C(=O)Cc2cc(NC(=O)Nc3ccc(C(F)(F)F)cc3)ccc2O[C@@H]1CN(C)Cc1ccc(C(=O)O)cc1`, the cytotoxicity call was “inactive”. As to `C[C@@H]1CCCCO[C@H](CN(C)Cc2ccc3c(c2)OCO3)[C@H](C)CN([C@H](C)CO)C(=O)c2cc(NC(=O)Nc3ccc(C(F)(F)F)cc3)ccc2O1`, the cytotoxicity call is “active”. With `COc1ccc(S(=O)(=O)Nc2ccc3c(c2)C(=O)N([C@H](C)CO)C[C@@H](C)[C@H](CN(C)S(=O)(=O)c2ccc(F)cc2)O3)cc1`, the cytotoxicity call is “inactive”. As to `COc1ccc(NC(=O)Nc2ccc3c(c2)C(=O)N([C@@H](C)CO)C[C@H](C)[C@H](CN(C)Cc2ccc(Cl)c(Cl)c2)O3)cc1`, the cytotoxicity call was “active”.

`CO[C@H]1CN(C)C(=O)c2cc(NC(=O)NC3CCCCC3)ccc2OC[C@H](C)N(CCc2ccccc2)C[C@@H]1C`: the cytotoxicity call is “inactive”.

As to `C[C@H](CO)N1C[C@H](C)[C@@H](CN(C)Cc2ccc(C(F)(F)F)cc2)OCCCC[C@H](C)Oc2ccc(NC(=O)Nc3ccc4c(c3)OCO4)cc2C1=O`, the cytotoxicity call is “inactive”. For the compound `O=C(NCCCN1CCOCC1)Nc1ccc(Cc2ccc(NC(=O)NCCCN3CCOCC3)cc2)cc1`, the cytotoxicity call is “inactive”. The entry for `C[C@H]1CN([C@@H](C)CO)C(=O)c2cc(NC(=O)Nc3ccc(F)cc3)ccc2O[C@H]1CN(C)CC1CCCCC1` is “inactive”; for `C[C@@H]1CN([C@@H](C)CO)S(=O)(=O)c2ccc(C#Cc3ccncc3)cc2O[C@H]1CN(C)C(=O)Nc1ccc2c(c1)OCO2` it is “active”; for `C[C@H](CO)N1C[C@H](C)[C@H](CN(C)Cc2ccncc2)OCCCC[C@H](C)Oc2ccc(NC(=O)NC3CCCCC3)cc2C1=O` it is “inactive”. On to `C[C@@H]1CCCCO[C@@H](CN(C)Cc2ccccc2)[C@H](C)CN([C@@H](C)CO)C(=O)c2cc(NC(=O)Nc3ccc(C(F)(F)F)cc3)ccc2O1`, for which the cytotoxicity call was “inactive”. The entry for `COc1ccccc1C#Cc1ccc2c(c1)O[C@H](CN(C)Cc1ccncc1)[C@H](C)CN([C@H](C)CO)S2(=O)=O` is “inactive”.

Take `C[C@@H]1CCCCO[C@@H](CN(C)C(=O)CCCN(C)C)[C@@H](C)CN([C@H](C)CO)C(=O)c2cc(NC(=O)Nc3ccc(C(F)(F)F)cc3)ccc2O1`: the cytotoxicity call was “inactive”. As for `C[C@@H]1CN([C@@H](C)CO)C(=O)Cc2cc(NS(=O)(=O)c3ccc(Cl)cc3)ccc2O[C@@H]1CN(C)Cc1ccc(Cl)c(Cl)c1`, the cytotoxicity call is “active”. `Cn1nnc(NCc2ccccc2)n1`: the cytotoxicity call is “inactive”.
